# Laboratory results reported in PubChem BioAssay (NCI).
# This is part of a sample that, as a whole, favours compounds with a hit. Of some 83,000 tested, about 20% had one in any assay.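 Results are percent growth after 48 hours of single-concentration exposure. 100 means growth as in untreated cells, lower positive values show inhibition; negative values down to -100 show cell death.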 A number with no mark means an inactive call. Active and inactive are the calls of the source. Rule for the calls: active = growth percent below 10; inactive = the rest.
# Experiments:
# Assay in all cases: NCI-60 one-dose screen, 48 h (100 = growth as untreated, 0 = no growth, -100 = all killed)
# [1] = system: T-47D breast; conditions: 10 µM unless noted
# [2] = system: BT-549 breast; conditions: 10 µM unless noted
# [3] = system: MDA-MB-435 melanoma; conditions: 10 µM unless noted
# [4] = system: SW-620 colon; conditions: 10 µM unless noted
# [5] = system: MCF7 breast; conditions: 10 µM unless noted
# [6] = system: HCT-116 colon; conditions: 10 µM unless noted
# [7] = system: HCC-2998 colon; conditions: 10 µM
# [8] = system: KM12 colon; conditions: 10 µM unless noted
Compound,growth [1],growth [2],growth [3],growth [4],growth [5],growth [6],growth [7],growth [8]
CNC(=O)c1nn(C)c2c1C(C)(C)Cc1cnc(Nc3ccc(N4CCN(C)CC4)cc3)nc1-2,-5.71% (active),5.23% (active),21.1%,11.5%,10.4%,0.153% (active),10.4%,0.555% (active)
O=C(Nc1cn[nH]c1-c1nc2ccc(CN3CCOCC3)cc2[nH]1)NC1CC1,36.7%,2.57% (active),35.9%,11.5%,10.4%,3.94% (active),41.8%,6.92% (active)
CCc1cc2c(cc1N1CCC(N3CCOCC3)CC1)C(C)(C)c1[nH]c3cc(C#N)ccc3c1C2=O,-26.7% (active),-19.3% (active),5.08% (active),2.54% (active),13.8%,-7.97% (active),5.22% (active),4.1% (active)
COC(=O)C1=C(C(=O)OC)C23C=C(C)C1C2=C(C)C1(CC1)[C@@](C)(O)C3=O (stereo not given in full),-3.03% (active),-35.7% (active),-18.2% (active),78.1%,11.3%,5.3% (active),-22.1% (active),29.6%
COc1cc2ncnc(Oc3cccc(NC(=O)Nc4cc(C(C)(C)C(F)(F)F)on4)c3)c2cc1OC,9.47% (active),37.4%,13.3%,27.4%,37.8%,10.8%,52.8%,42.4%
CCN(CCN(C)C)C(=O)CNCc1cc(C(N)=O)ccn1,104%,102%,110%,109%,96.1%,94.4%,94.2%,101%
Cc1cc(Nc2nc(N[C@@H](C)c3ncc(F)cn3)ncc2Cl)n[nH]1,86.5%,65.3%,77.2%,58%,63.1%,62.4%,61.4%,14.7%
CC(=O)Nc1cccc(-n2c(=O)n(C3CC3)c(=O)c3c(Nc4ccc(I)cc4F)n(C)c(=O)c(C)c32)c1,51.3%,60.7%,27.7%,19%,80.8%,10.6%,-26.9% (active),23%
Nc1ccc(S(=O)(=O)O)c2cc(S(=O)(=O)O)cc(O)c12,120%,99%,110%,107%,104%,93.7%,117%,102%
Cc1cc(N2CCCC2)nc(N(CCCNc2ccnc3cc(Cl)ccc23)Cc2ccc3c(c2)OCO3)n1,-18.4% (active),-14.1% (active),-71.9% (active),-27% (active),-12.8% (active),-22.9% (active),-52.4% (active),19.1%
Cn1cnc2c(F)c(Nc3ccc(Br)cc3Cl)c(C(=O)NOCCO)cc21,70%,78.5%,33.3%,24.2%,96%,17.6%,-10.2% (active),28.6%
C[C@@H](Oc1cc(-c2cnn(C3CCNCC3)c2)cnc1N)c1c(Cl)ccc(F)c1Cl,-65.8% (active),-42.3% (active),-90.6% (active),-59.9% (active),-66.1% (active),-73.1% (active),-73.2% (active),-61.2% (active)
COc1cc(NCCCN)c2ncccc2c1,91.9%,74.9%,83.8%,79.1%,90.1%,60.4%,83.5%,68.2%
NC1=Nc2cc(OCCCN3Cc4ccccc4C3)c(OCC3CC3)cc2C12CCCC2,2.41% (active),68.6%,38.1%,76.3%,47.5%,32.9%,1.52% (active),69.6%
C/C(=C(/c1ccc(Cl)cc1)c1ccc(OCCN2CCCCC2)cc1)c1ccccc1,46.7%,81.3%,90.9%,60.1%,43.6%,54.2%,98%,29.9%
Cc1cc(Oc2ccccc2)ccc1Nc1ncnc2ccc(-c3cnc(Cl)c(NS(C)(=O)=O)c3)cc12,-22.4% (active),-0.502% (active),17.9%,38.8%,9.35% (active),22.9%,25.7%,34.5%
c1cc[n+](Cc2c3ccccc3cc3c2ccc2ccccc23)cc1,30.8%,10.4%,51%,57.4%,31.9%,58.1%,42.8%,35.9%
COc1c(C(NC(=O)c2ccccc2)c2sccc2C)cc(Cl)c2cccnc12 (stereo not given),90.8%,97.1%,108%,100%,100%,84.1%,112%,104%
COc1cc(Nc2c(C#N)cnc3cc(OCCCN4CCN(C)CC4)c(OC)cc23)c(Cl)cc1Cl,59.4%,85.2%,31.1%,37%,58.3%,23.3%,26.9%,32.9%
CCOC(=O)C1=C(C)NC(=O)NC1c1cc(=O)oc2ccc(C)cc12 (stereo not given),94.5%,111%,117%,108%,91.3%,100%,96.2%,101%
COc1ccc(C(=O)N2c3ccccc3Sc3ccccc32)c(F)c1,40.2%,22.7%,-37.6% (active),15%,24.2%,20.1%,30.3%,22.7%
O=C1/C(=C\c2cccc(OCCCCCOc3ccc(Cl)cc3)c2)N=C2SCCCN12,26.4%,57.4%,46.1%,86.2%,68.5%,52.7%,71%,48.2%
COc1cc2ncnc3c2cc1OCCCCCN(C)Cc1ccc(Br)cc1N3,4.78% (active),60.6%,72.3%,47.7%,56.9%,33.2%,68%,58.9%
NC(=O)Nc1cc(-c2cccc(F)c2)sc1C(=O)N[C@H]1CCCNC1,15.1%,-60.9% (active),-25.8% (active),-7.1% (active),14.3%,-9.03% (active),-34.6% (active),1.83% (active)
COC(=O)[C@@H](C)CNS(=O)(=O)N(c1cc(C(F)(F)F)cc(C(F)(F)F)c1)C1CCN(Cc2ccc(F)cc2)CC1,31.1%,89.6%,76.8%,73.9%,48.7%,43.4%,-65.3% (active),51%
Nc1nc(Nc2ccccc2)c(C=Nc2ccccc2)c(=O)[nH]1,81.4%,75.1%,94.7%,98.4%,92.5%,85.1%,99.3%,98.6%
CN1CCN(CCOc2cc(OC3CCOCC3)c3c(Nc4c(Cl)ccc5c4OCO5)ncnc3c2)CC1,-14.3% (active),89.2%,98.3%,110%,62.8%,35.3%,90.7%,17.1%
CC1(O)CC(c2nc(-c3ccc4ccc(-c5ccccc5)nc4c3)c3c(N)nccn23)C1 (stereo not given),2.62% (active),19.5%,36.3%,35.4%,14.5%,35.3%,48.7%,8.69% (active)
O=C(NOCCO)c1cc(CN2OCCCC2=O)c(F)c(F)c1Nc1ccc(I)cc1F,67.6%,80.5%,36.9%,24.1%,88.7%,13.9%,-18.6% (active),26.6%
CNC(=O)c1ccc(Nc2ncc(C(F)(F)F)c(NCc3nccnc3N(C)S(C)(=O)=O)n2)cc1,-12.4% (active),-5.77% (active),8.89% (active),-4.11% (active),2.04% (active),1.19% (active),8.5% (active),1.91% (active)
